These results are taken from the supplement of paper PMC10849652.

About 8,800 targets were measured; listed, in parts, are those with a hit and a random draw of the rest. About 0.5% of all pairs of compound and target were hits. Values without a mark were called inactive.

Experiment in all cases: log2 fold change, soluble protein after heating vs DMSO (PISA); higher = thermal stabilisation; K562 lysate, 10 uM; active = over 0.2 and 3.5 SD of the protein, either way, in both replicates (recomputed)
Compound in assay [1]: C1=CC=C(C=C1)[C@H](COC2=CC3=C(C=C2)NC(=O)N3)NC(=O)C4=CC=CN(C4=O)CC5=CC(=C(C=C5)F)F
In outline:
(§1)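 Log-two fold change in thermal stability relative to solvent controls is reported from duplicates. For each sample, crude K562 extract from dounce-homogenised pellets in PBS pH 7.4 with 1 mM MgCl2, at 1 mg/mL protein, was treated with 10 μM compound for 30 min. Aliquots heated for 3 min across 48°C-58°C were pooled, brought to 0.5% NP-40 at 4°C and cleared at 21,000xg for 90 min. The supernatant was quantified by TMTpro 16plex LC-MS/MS with channel sums equalised.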

Compound in assay [2]: CC1=C(SC2=C1C(=N[C@H](C3=NN=C(N32)C)CC(=O)N)C4=CC=C(C=C4)Cl)C
The gist of the method: as §1

Compound in assay [3]: CC1=C2C(=CC=C1)N=C(N(C2=O)C3=CC=CC=C3C)CN4C=NC5=C(N=CN=C54)N
The gist of the method:
as §1

Compound in assay [4]: Cc1sc2c(c1C)C(c1ccc(Cl)cc1)=N[C@@H](CC(=O)OC(C)(C)C)c1nnc(C)n1-2
The gist of the method:
as §1

Compound in assay [5]: c1ccc([C@@H]2C[C@H]2NC2CCNCC2)cc1
The gist of the method:
as §1

UniProt Q9H0B6, sequence (Q9H0B6 whole entry, looked up): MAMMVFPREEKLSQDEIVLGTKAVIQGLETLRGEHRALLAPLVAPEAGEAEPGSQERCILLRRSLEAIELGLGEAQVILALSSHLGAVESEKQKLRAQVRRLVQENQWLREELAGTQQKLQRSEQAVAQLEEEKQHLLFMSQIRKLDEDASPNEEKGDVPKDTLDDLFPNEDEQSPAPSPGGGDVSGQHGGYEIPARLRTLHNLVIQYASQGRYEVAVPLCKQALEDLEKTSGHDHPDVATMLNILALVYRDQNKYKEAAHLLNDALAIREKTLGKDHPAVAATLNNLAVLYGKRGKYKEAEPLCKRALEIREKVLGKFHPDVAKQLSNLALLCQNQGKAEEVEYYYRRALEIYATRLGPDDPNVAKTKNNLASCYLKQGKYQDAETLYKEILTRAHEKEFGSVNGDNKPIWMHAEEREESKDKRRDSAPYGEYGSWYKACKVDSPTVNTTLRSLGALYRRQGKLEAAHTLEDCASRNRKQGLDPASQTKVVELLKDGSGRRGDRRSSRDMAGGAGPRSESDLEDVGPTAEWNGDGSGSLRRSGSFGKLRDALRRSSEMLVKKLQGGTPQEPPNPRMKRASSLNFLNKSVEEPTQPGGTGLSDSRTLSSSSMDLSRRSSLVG
UniProt P49917, sequence (P49917 whole entry, looked up): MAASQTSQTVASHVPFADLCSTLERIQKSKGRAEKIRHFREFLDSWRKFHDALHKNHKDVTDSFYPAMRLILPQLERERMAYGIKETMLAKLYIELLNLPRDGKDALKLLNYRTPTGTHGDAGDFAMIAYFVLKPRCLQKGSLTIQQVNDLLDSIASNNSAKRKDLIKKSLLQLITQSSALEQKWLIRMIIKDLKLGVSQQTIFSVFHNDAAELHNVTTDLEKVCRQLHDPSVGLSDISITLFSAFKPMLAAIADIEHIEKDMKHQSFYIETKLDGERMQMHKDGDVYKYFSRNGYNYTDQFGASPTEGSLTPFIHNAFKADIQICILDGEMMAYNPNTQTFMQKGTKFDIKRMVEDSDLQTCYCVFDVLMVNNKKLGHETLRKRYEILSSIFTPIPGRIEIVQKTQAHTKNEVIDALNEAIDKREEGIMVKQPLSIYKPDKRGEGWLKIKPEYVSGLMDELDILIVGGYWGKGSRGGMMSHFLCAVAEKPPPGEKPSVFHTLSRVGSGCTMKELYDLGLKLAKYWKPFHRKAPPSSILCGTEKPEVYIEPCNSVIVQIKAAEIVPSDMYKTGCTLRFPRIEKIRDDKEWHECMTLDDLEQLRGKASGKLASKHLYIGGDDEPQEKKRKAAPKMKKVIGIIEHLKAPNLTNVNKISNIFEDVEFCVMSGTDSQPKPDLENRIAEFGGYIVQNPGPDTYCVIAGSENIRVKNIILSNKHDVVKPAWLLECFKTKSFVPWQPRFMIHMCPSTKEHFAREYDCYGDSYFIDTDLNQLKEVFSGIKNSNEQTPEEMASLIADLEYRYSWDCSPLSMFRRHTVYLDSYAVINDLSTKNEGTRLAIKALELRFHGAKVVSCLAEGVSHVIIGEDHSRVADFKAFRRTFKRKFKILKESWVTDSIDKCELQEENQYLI
UniProt Q9UFC0, sequence (Q9UFC0 whole entry, looked up): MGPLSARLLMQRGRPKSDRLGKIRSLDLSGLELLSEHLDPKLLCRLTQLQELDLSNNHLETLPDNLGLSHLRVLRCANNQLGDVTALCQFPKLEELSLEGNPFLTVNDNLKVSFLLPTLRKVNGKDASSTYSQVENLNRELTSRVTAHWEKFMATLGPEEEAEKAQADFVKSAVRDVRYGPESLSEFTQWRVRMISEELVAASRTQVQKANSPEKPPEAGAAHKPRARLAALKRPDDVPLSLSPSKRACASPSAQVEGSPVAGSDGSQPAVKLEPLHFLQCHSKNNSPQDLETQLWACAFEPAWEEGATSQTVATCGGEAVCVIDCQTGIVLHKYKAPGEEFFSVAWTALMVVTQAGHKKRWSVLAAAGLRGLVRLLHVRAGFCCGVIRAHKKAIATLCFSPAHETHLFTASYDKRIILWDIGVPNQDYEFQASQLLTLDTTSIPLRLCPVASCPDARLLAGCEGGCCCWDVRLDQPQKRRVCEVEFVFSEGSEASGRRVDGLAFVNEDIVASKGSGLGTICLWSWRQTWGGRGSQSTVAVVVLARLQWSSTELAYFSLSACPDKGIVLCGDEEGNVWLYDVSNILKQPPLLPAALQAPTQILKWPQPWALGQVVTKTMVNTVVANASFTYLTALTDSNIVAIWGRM
UniProt Q9Y448, sequence (Q9Y448 whole entry, looked up): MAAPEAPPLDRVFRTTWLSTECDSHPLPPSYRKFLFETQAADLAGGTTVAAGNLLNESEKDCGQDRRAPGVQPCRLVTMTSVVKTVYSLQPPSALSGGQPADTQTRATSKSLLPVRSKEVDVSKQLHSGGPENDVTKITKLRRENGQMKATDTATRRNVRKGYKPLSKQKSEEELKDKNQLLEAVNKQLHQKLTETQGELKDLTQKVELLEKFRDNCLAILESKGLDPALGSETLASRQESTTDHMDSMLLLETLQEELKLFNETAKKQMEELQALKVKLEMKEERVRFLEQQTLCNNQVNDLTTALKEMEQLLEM
UniProt Q16539, sequence (Q16539 whole entry, looked up): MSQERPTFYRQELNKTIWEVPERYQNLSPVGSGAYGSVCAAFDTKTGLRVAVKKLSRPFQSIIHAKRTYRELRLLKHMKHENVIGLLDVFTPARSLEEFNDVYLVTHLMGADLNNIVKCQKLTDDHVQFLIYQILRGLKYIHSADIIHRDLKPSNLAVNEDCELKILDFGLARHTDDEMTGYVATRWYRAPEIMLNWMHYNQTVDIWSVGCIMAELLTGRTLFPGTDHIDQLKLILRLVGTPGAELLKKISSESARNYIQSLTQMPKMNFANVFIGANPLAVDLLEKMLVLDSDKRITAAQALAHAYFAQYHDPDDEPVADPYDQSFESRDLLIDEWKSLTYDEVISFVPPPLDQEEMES
UniProt Q9NS87, sequence (Q9NS87 whole entry, looked up): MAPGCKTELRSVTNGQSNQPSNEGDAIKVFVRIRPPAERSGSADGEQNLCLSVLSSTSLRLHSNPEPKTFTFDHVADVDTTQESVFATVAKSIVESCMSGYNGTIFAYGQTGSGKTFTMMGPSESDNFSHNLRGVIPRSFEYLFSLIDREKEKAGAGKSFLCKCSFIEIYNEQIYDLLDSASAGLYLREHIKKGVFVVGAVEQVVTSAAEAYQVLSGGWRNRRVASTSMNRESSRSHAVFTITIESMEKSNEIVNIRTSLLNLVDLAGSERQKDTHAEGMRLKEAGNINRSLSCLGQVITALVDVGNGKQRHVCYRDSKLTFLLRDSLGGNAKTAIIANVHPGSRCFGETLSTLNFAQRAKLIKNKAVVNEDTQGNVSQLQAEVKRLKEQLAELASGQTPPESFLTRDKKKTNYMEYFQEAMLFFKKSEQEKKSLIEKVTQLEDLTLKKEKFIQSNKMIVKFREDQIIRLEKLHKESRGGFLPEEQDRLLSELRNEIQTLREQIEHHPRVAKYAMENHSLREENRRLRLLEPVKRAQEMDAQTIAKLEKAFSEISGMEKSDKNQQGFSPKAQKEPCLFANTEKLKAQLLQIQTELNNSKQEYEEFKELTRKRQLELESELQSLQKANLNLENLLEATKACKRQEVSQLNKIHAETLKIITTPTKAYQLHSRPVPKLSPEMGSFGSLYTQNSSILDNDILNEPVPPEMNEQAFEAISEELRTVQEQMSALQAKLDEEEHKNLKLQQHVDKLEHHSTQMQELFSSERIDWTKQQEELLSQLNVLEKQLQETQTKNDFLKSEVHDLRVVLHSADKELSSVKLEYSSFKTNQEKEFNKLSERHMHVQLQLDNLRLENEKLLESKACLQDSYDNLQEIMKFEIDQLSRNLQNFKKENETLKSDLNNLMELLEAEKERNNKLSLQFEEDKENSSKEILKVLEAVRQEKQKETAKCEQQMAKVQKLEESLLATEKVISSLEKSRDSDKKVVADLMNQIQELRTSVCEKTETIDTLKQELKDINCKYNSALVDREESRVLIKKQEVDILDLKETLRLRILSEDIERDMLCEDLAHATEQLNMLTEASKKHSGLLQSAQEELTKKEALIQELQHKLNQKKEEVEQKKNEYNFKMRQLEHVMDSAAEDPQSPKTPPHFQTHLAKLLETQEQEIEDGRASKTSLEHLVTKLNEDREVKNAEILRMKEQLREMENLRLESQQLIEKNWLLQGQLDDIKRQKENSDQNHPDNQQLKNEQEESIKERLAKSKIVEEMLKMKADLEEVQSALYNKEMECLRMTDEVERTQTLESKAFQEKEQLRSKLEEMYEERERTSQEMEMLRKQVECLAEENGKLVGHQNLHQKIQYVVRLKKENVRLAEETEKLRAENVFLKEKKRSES
UniProt Q96G25, sequence (Q96G25 whole entry, looked up): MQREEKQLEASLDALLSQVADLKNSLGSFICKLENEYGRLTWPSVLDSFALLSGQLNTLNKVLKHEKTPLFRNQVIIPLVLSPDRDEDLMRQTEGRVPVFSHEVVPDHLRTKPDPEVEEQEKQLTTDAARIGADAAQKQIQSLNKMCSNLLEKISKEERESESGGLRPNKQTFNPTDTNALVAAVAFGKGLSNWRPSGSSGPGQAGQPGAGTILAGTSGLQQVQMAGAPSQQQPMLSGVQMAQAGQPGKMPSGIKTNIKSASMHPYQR
UniProt Q9BPX6, sequence (Q9BPX6 whole entry, looked up): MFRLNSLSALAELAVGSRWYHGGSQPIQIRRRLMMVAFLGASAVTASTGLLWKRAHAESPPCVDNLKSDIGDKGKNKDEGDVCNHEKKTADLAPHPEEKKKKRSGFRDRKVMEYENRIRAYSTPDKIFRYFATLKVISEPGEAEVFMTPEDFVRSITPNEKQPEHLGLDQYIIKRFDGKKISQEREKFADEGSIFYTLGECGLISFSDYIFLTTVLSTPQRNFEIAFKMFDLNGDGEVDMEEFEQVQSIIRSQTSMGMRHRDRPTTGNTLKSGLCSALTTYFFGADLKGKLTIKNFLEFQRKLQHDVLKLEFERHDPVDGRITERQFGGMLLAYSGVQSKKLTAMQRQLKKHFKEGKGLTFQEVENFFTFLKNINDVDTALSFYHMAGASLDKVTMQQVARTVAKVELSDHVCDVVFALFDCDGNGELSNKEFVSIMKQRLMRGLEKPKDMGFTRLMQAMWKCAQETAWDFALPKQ

On to MAP2K5 (UniProt Q13163), for which the log2 fold change in assay [1] is -0.046; in assay [2] it was 0.155; in assay [3], -0.045; in assay [4], -0.407; in assay [5], -0.02.

Take LRWD1 (UniProt Q9UFC0): the log2 fold change in assay [1] was -0.027; in assay [2], 0.044; in assay [3], -0.012; in assay [4], 0.023; in assay [5] it was 0.039.

For the target MIF (UniProt P14174), the log2 fold change was 0.046 in assay [1]; 0.022 in assay [2]; -0.043 in assay [3]; -0.013 in assay [4]; -0.09 in assay [5].

For MMS22L (UniProt Q6ZRQ5), the log2 fold change is -0.062 in assay [1]; -0.027 in assay [2]; -0.038 in assay [3]; 0.07 in assay [4]; 0.11 in assay [5].

Turning to LRPPRC (UniProt P42704), the log2 fold change in assay [1] is -0.067; in assay [2], 0.043; in assay [3], 0.049; in assay [4] it was 0.039; in assay [5], 0.122.

As for KIF15 (UniProt Q9NS87), the log2 fold change is -0.008 in assay [1]; -0.003 in assay [2]; 0.021 in assay [3]; -0.02 in assay [4]; 0.013 in assay [5].

Consider KIF11 (UniProt P52732), for which the log2 fold change in assay [1] was 0.008; in assay [2], -0.001; in assay [3] it was 0.006; in assay [4] it was -0.002; in assay [5] it was 0.

Turning to MAP3K4 (UniProt Q9Y6R4), the log2 fold change in assay [1] was 0.012; in assay [2], -0.079; in assay [3], -0.001; in assay [4], -0.03; in assay [5] it was -0.008.

Turning to KRIT1 (UniProt O00522), the log2 fold change in assay [1] was -0.026; in assay [2], -0.041; in assay [3], 0.099; in assay [4] it was -0.082.

On to KLC1 isoform 10 (UniProt Q07866), for which the log2 fold change is -0.094 in assay [1] and -0.063 in assay [2].

For MED8 isoform 2 (UniProt Q96G25), the log2 fold change in assay [1] is -0.047; in assay [2], -0.033; in assay [3], -0.048; in assay [4], -0.039; in assay [5], 0.063.

In the case of KIFC3 isoform 6 (UniProt Q9BVG8), the log2 fold change in assay [1] is 0.023; in assay [2], 0.016; in assay [3] it was -0.178; in assay [4], -0.21; in assay [5], -1.16 (active).

Turning to KLC2 (UniProt Q9H0B6), the log2 fold change is -0.032 in assay [1]; 0.016 in assay [2]; 0.029 in assay [3]; 0.003 in assay [4]; 0.122 in assay [5].

With MICU1 isoform 3 (UniProt Q9BPX6), the log2 fold change in assay [1] was -0.018; in assay [2], 0.027; in assay [3], -0.035; in assay [4], -0.043; in assay [5], 0.196.

With LYAR (UniProt Q9NX58), the log2 fold change was 0.051 in assay [1]; 0.015 in assay [2]; -0.006 in assay [3]; 0.031 in assay [4]; 0.11 in assay [5].

On to LUC7L (UniProt Q9NQ29), for which the log2 fold change is 0.011 in assay [1]; 0.013 in assay [2]; 0.006 in assay [3]; 0.003 in assay [4]; 0.055 in assay [5].

For the target MAP4 isoform 5 (UniProt P27816), the log2 fold change in assay [1] is -0.065; in assay [2], 0.099; in assay [3], 0.163; in assay [4], 0.181.

LZTS1 (UniProt Q9Y250): the log2 fold change in assay [1] was -0.082; in assay [2], 0.049; in assay [3], 0.065; in assay [4] it was -0.628; in assay [5], 0.324.

Take MRPL15 (UniProt Q9P015): the log2 fold change in assay [1] is -0.016; in assay [2] it was 0.04; in assay [3] it was 0.003; in assay [4], 0.04; in assay [5], -0.212.

Turning to MAPK14 isoform 2 (UniProt Q16539), the log2 fold change in assay [1] was 0.008; in assay [2], -0.053; in assay [3] it was 0.014; in assay [4], -0.028; in assay [5], 0.154.

For the target LIG4 (UniProt P49917), the log2 fold change in assay [1] is -0.04; in assay [2] it was 0.083; in assay [3], -0.056; in assay [4], -0.002; in assay [5], 0.078.

Regarding MARF1 (UniProt Q9Y4F3), the log2 fold change in assay [1] is -0.052; in assay [2] it was 0.013; in assay [3], 0.175; in assay [4], 0.024; in assay [5], -0.023.

With KRI1 (UniProt Q8N9T8), the log2 fold change is 0.053 in assay [1]; 0.043 in assay [2]; 0.027 in assay [3]; -0.048 in assay [4]; -0.039 in assay [5].

For the target MPZL1 (UniProt O95297), the log2 fold change is 0.056 in assay [1]; 0.006 in assay [2]; -0.068 in assay [3]; -0.042 in assay [4]; 0.125 in assay [5].

Turning to KNSTRN (UniProt Q9Y448), the log2 fold change was 0.097 in assay [1]; -0.057 in assay [2]; 0 in assay [3]; 0.002 in assay [4]; 0.034 in assay [5].
